# Key:
# [1] = target: PAS domain-containing serine/threonine-protein kinase (Homo sapiens) (UniProt Q96RG2); conditions: at 0.1 µM
# [2] = target: PAS domain-containing serine/threonine-protein kinase (Homo sapiens) (UniProt Q96RG2); conditions: at 1 µM
# [3] = target: Phosphorylase b kinase gamma catalytic chain, skeletal muscle/heart isoform (Homo sapiens) (UniProt Q16816); conditions: at 0.1 µM
# [4] = target: Phosphorylase b kinase gamma catalytic chain, skeletal muscle/heart isoform (Homo sapiens) (UniProt Q16816); conditions: at 1 µM
# [5] = target: Phosphorylase b kinase gamma catalytic chain, liver/testis isoform (Homo sapiens) (UniProt P15735); conditions: at 0.1 µM
# [6] = target: Phosphorylase b kinase gamma catalytic chain, liver/testis isoform (Homo sapiens) (UniProt P15735); conditions: at 1 µM
# [7] = target: Serine/threonine-protein kinase pim-1 (Homo sapiens) (UniProt P11309); conditions: at 0.1 µM
# Sequence of Serine/threonine-protein kinase pim-1 (Homo sapiens) (P11309 whole entry, looked up): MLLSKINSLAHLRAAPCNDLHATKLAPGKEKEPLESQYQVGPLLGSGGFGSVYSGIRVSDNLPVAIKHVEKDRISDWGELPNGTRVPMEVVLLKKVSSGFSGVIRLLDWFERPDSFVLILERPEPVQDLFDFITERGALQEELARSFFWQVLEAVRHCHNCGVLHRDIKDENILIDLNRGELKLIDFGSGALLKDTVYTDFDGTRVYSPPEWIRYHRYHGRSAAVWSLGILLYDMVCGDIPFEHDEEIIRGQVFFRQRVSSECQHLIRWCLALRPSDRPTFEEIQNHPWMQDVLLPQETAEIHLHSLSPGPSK
# [8] = target: Serine/threonine-protein kinase pim-1 (Homo sapiens) (UniProt P11309); conditions: at 1 µM
# [9] = target: Serine/threonine-protein kinase pim-2 (Homo sapiens) (UniProt Q9P1W9); conditions: at 0.1 µM
# [10] = target: Serine/threonine-protein kinase pim-2 (Homo sapiens) (UniProt Q9P1W9); conditions: at 1 µM
# [11] = target: Serine/threonine-protein kinase pim-3 (Homo sapiens) (UniProt Q86V86); conditions: at 0.1 µM
# [12] = target: Serine/threonine-protein kinase pim-3 (Homo sapiens) (UniProt Q86V86); conditions: at 1 µM
# [13] = target: MAP kinase-activated protein kinase 5 (Homo sapiens) (UniProt Q8IW41); conditions: at 0.1 µM
# Sequence of MAP kinase-activated protein kinase 5 (Homo sapiens) (Q8IW41 whole entry): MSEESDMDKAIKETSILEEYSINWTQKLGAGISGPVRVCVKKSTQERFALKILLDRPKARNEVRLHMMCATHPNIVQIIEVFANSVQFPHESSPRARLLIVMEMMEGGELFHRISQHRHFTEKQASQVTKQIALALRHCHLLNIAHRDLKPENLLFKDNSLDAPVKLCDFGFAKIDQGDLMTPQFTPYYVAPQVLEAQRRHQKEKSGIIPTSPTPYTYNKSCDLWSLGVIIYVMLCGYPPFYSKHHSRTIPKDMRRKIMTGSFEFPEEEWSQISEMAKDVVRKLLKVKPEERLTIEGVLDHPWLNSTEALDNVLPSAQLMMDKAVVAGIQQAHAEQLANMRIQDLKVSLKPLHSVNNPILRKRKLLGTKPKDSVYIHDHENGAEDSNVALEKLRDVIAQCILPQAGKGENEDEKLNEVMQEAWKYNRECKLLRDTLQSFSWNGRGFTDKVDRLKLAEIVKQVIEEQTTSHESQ
# [14] = target: MAP kinase-activated protein kinase 5 (Homo sapiens) (UniProt Q8IW41); conditions: at 1 µM
# [15] = target: Serine/threonine-protein kinase SIK1 (Homo sapiens) (UniProt P57059); conditions: at 0.1 µM
# [16] = target: Serine/threonine-protein kinase SIK1 (Homo sapiens) (UniProt P57059); conditions: at 1 µM
# [17] = target: Serine/threonine-protein kinase SIK2 (Homo sapiens) (UniProt Q9H0K1); conditions: at 0.1 µM
# Sequence of Serine/threonine-protein kinase SIK2 (Homo sapiens) (Q9H0K1 whole entry, looked up): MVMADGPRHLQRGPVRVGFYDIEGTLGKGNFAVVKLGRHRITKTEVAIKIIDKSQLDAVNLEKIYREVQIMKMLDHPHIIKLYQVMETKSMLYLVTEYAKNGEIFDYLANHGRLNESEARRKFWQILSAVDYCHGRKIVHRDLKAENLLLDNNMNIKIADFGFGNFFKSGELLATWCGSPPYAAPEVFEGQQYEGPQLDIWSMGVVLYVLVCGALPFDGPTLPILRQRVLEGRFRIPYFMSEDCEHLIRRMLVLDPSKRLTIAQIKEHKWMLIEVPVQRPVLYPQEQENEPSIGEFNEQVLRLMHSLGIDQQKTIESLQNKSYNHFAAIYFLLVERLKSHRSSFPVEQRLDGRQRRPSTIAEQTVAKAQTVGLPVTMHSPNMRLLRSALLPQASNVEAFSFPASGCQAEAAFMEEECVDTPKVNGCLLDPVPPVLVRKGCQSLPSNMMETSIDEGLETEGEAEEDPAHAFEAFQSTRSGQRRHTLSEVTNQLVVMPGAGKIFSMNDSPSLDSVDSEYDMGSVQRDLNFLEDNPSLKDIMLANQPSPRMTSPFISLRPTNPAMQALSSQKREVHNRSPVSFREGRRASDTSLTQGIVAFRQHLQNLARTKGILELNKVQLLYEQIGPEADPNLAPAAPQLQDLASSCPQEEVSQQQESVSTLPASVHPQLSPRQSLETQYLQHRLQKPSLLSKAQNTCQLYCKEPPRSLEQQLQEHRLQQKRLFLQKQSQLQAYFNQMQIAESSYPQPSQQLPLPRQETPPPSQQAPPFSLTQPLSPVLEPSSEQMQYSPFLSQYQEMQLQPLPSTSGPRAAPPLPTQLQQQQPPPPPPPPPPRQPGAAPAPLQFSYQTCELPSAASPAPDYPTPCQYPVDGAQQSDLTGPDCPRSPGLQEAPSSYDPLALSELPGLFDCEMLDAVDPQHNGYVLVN
# [18] = target: Serine/threonine-protein kinase SIK2 (Homo sapiens) (UniProt Q9H0K1); conditions: at 1 µM
# [19] = target: Serine/threonine-protein kinase TBK1 (Homo sapiens) (UniProt Q9UHD2); conditions: at 0.1 µM
# [20] = target: Serine/threonine-protein kinase TBK1 (Homo sapiens) (UniProt Q9UHD2); conditions: at 1 µM
# [21] = target: Testis-specific serine/threonine-protein kinase 1 (Homo sapiens) (UniProt Q9BXA7); conditions: at 0.1 µM
# [22] = target: Testis-specific serine/threonine-protein kinase 1 (Homo sapiens) (UniProt Q9BXA7); conditions: at 1 µM
# [23] = target: Testis-specific serine/threonine-protein kinase 2 (Homo sapiens) (UniProt Q96PF2); conditions: at 0.1 µM
# [24] = target: Testis-specific serine/threonine-protein kinase 2 (Homo sapiens) (UniProt Q96PF2); conditions: at 1 µM
# [25] = target: Casein kinase I isoform alpha (Homo sapiens) (UniProt P48729); conditions: at 0.1 µM
# [26] = target: Casein kinase I isoform alpha (Homo sapiens) (UniProt P48729); conditions: at 1 µM
# [27] = target: Casein kinase I isoform gamma-1 (Homo sapiens) (UniProt Q9HCP0); conditions: at 0.1 µM
# [28] = target: Casein kinase I isoform gamma-1 (Homo sapiens) (UniProt Q9HCP0); conditions: at 1 µM
# [29] = target: Casein kinase I isoform gamma-2 (Homo sapiens) (UniProt P78368); conditions: at 0.1 µM
# Sequence of Casein kinase I isoform gamma-2 (Homo sapiens) (P78368 whole entry, looked up, canonical isoform): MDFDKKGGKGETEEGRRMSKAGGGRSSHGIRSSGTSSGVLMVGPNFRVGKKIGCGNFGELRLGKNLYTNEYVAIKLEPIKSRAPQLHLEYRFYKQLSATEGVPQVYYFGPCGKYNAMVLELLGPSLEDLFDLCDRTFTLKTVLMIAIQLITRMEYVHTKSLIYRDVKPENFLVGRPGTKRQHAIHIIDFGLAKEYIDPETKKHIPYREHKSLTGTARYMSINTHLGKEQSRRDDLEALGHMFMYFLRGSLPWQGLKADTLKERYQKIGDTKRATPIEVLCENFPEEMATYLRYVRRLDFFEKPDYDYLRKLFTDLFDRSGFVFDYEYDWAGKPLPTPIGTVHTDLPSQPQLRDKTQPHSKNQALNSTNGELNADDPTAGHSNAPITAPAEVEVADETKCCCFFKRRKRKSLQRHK
# [30] = target: Casein kinase I isoform gamma-2 (Homo sapiens) (UniProt P78368); conditions: at 1 µM
# [31] = target: Casein kinase I isoform gamma-3 (Homo sapiens) (UniProt Q9Y6M4); conditions: at 0.1 µM
# Sequence of Casein kinase I isoform gamma-3 (Homo sapiens) (Q9Y6M4 whole entry, looked up, canonical isoform): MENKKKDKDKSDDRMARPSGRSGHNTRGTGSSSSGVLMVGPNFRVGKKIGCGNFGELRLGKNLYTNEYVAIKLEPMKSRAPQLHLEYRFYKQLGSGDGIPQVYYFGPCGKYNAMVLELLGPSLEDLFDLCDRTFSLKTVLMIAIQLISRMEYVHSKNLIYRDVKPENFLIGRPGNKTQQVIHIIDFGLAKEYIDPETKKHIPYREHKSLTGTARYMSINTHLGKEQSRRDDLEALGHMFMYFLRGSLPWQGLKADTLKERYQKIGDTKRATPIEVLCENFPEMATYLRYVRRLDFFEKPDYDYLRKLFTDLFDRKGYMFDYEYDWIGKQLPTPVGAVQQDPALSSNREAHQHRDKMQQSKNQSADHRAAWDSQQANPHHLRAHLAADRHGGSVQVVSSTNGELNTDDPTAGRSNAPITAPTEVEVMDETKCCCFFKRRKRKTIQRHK
# [32] = target: Casein kinase I isoform gamma-3 (Homo sapiens) (UniProt Q9Y6M4); conditions: at 1 µM
# [33] = target: Cyclin-dependent kinase 1 (Homo sapiens) (UniProt P06493); conditions: at 0.1 µM
# Sequence of Cyclin-dependent kinase 1 (Homo sapiens) (P06493 whole entry, looked up): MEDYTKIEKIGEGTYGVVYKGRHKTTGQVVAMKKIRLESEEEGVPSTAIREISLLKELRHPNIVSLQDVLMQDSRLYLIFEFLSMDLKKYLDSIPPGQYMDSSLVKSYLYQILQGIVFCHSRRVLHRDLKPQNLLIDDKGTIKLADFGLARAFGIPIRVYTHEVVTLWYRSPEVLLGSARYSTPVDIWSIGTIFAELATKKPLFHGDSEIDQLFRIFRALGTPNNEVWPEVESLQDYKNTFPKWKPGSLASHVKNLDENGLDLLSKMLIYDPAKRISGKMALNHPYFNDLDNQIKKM
# [34] = target: Cyclin-dependent kinase 1 (Homo sapiens) (UniProt P06493); conditions: at 1 µM
# [35] = target: Cyclin-dependent kinase 2 (Homo sapiens) (UniProt P24941); conditions: at 0.1 µM
# [36] = target: Cyclin-dependent kinase 2 (Homo sapiens) (UniProt P24941); conditions: at 1 µM
# [37] = target: Cyclin-dependent kinase 2 (Homo sapiens) (UniProt P24941); conditions: at 0.1 µM; remark: listed apart in the source
# [38] = target: Cyclin-dependent kinase 2 (Homo sapiens) (UniProt P24941); conditions: at 1 µM; remark: listed apart in the source
# [39] = target: T1, CDK3/Cyclin E (Homo sapiens) (UniProt P24864+Q00526); conditions: at 0.1 µM
# [40] = target: T1, CDK3/Cyclin E (Homo sapiens); conditions: at 1 µM
# [41] = target: Cyclin-dependent kinase 4 (Homo sapiens) (UniProt P11802); conditions: at 0.1 µM
# Sequence of Cyclin-dependent kinase 4 (Homo sapiens) (P11802 whole entry): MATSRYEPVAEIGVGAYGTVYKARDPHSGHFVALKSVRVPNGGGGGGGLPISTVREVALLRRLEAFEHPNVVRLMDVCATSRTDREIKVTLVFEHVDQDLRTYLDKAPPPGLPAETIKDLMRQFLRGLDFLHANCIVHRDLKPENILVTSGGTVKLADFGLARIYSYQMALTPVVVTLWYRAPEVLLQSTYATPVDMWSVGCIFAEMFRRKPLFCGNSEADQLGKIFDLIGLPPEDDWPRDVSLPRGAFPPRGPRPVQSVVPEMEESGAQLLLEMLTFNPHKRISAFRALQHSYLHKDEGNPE
# [42] = target: Cyclin-dependent kinase 4 (Homo sapiens) (UniProt P11802); conditions: at 1 µM
# [43] = target: Cyclin-dependent kinase 5 (Homo sapiens) (UniProt Q00535); conditions: at 0.1 µM
# Sequence of Cyclin-dependent kinase 5 (Homo sapiens) (Q00535 whole entry, looked up): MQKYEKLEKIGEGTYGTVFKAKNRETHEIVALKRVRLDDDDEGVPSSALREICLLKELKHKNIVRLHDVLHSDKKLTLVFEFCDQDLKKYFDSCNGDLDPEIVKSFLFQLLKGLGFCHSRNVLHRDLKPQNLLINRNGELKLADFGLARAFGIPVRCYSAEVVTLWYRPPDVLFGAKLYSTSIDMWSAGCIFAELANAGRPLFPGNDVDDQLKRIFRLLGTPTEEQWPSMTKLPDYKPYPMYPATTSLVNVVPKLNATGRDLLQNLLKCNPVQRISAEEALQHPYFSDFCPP
# [44] = target: Cyclin-dependent kinase 5 (Homo sapiens) (UniProt Q00535); conditions: at 1 µM
# [45] = target: Cyclin-dependent kinase 6 (Homo sapiens) (UniProt Q00534); conditions: at 0.1 µM
# [46] = target: Cyclin-dependent kinase 6 (Homo sapiens) (UniProt Q00534); conditions: at 1 µM
# [47] = target: Dual specificity protein kinase CLK2 (Homo sapiens) (UniProt P49760); conditions: at 0.1 µM
# [48] = target: Dual specificity protein kinase CLK2 (Homo sapiens) (UniProt P49760); conditions: at 1 µM
# [49] = target: Dual specificity protein kinase CLK3 (Homo sapiens) (UniProt P49761); conditions: at 0.1 µM
# Sequence of Dual specificity protein kinase CLK3 (Homo sapiens) (P49761 whole entry, looked up): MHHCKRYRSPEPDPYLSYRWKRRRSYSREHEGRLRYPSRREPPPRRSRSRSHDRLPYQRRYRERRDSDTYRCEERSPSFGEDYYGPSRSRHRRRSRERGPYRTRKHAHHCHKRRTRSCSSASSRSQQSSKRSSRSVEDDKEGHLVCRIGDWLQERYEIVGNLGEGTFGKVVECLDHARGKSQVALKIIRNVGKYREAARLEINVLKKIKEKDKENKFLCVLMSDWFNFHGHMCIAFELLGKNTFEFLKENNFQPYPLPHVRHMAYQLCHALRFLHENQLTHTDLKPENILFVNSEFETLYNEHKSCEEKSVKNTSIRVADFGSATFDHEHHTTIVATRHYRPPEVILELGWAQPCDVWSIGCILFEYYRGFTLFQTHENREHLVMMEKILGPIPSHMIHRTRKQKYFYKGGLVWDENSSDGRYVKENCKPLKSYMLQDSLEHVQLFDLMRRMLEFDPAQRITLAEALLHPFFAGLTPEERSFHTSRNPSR
# [50] = target: Dual specificity protein kinase CLK3 (Homo sapiens) (UniProt P49761); conditions: at 1 µM
# [51] = target: Dual specificity tyrosine-phosphorylation-regulated kinase 1A (Homo sapiens) (UniProt Q13627); conditions: at 0.1 µM
# [52] = target: Dual specificity tyrosine-phosphorylation-regulated kinase 1A (Homo sapiens) (UniProt Q13627); conditions: at 1 µM
# [53] = target: Dual specificity tyrosine-phosphorylation-regulated kinase 1B (Homo sapiens) (UniProt Q9Y463); conditions: at 0.1 µM
# [54] = target: Dual specificity tyrosine-phosphorylation-regulated kinase 1B (Homo sapiens) (UniProt Q9Y463); conditions: at 1 µM
# [55] = target: Dual specificity tyrosine-phosphorylation-regulated kinase 2 (Homo sapiens) (UniProt Q92630); conditions: at 0.1 µM
# Sequence of Dual specificity tyrosine-phosphorylation-regulated kinase 2 (Homo sapiens) (Q92630 whole entry): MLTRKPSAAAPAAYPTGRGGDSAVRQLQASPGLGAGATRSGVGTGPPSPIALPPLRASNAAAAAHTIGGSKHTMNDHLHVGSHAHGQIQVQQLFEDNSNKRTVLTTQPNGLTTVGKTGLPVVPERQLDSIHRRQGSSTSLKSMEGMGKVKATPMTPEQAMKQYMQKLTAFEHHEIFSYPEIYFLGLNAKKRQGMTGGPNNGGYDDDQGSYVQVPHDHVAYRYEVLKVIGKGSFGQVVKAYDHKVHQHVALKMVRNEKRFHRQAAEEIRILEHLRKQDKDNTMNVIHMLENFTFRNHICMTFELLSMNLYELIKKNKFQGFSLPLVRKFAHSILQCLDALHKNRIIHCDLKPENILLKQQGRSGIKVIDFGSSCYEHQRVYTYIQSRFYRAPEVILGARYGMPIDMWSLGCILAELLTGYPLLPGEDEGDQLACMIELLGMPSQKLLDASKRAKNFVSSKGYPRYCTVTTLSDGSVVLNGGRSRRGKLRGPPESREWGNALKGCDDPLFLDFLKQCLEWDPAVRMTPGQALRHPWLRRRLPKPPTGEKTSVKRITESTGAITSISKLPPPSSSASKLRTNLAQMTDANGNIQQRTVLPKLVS
# [56] = target: Dual specificity tyrosine-phosphorylation-regulated kinase 2 (Homo sapiens) (UniProt Q92630); conditions: at 1 µM
compound,measurement,setting,value
CNC(=O)Oc1cc(C)c(/C=C/c2cncc(C(=O)NC)c2)c(C)c1,inhibition,[1],0.86%
same,inhibition,[2],-0.55%
same,inhibition,[3],0.19%
same,inhibition,[4],3.49%
same,inhibition,[5],4.46%
same,inhibition,[6],1.16%
same,inhibition,[7],0.83%
same,inhibition,[8],1.46%
same,inhibition,[9],-0.21%
same,inhibition,[10],0.61%
same,inhibition,[11],-0.49%
same,inhibition,[12],0.47%
same,inhibition,[13],0.29%
same,inhibition,[14],-1.1%
same,inhibition,[15],46.9%
same,inhibition,[16],88.6%
same,inhibition,[17],7.72%
same,inhibition,[18],30.4%
same,inhibition,[19],2.75%
same,inhibition,[20],3.73%
same,inhibition,[21],1.39%
same,inhibition,[22],0.21%
same,inhibition,[23],1.46%
same,inhibition,[24],-0.8%
same,inhibition,[25],1.61%
same,inhibition,[26],3.51%
same,inhibition,[27],1.33%
same,inhibition,[28],2.91%
same,inhibition,[29],0.3%
same,inhibition,[30],2.73%
same,inhibition,[31],1.68%
same,inhibition,[32],4.49%
same,inhibition,[33],-0.06%
same,inhibition,[34],-0.3%
same,inhibition,[35],0.63%
same,inhibition,[36],-1.72%
same,inhibition,[37],1.5%
same,inhibition,[38],0.5%
same,inhibition,[39],0.33%
same,inhibition,[40],1.01%
same,inhibition,[41],0.95%
same,inhibition,[42],2.18%
same,inhibition,[43],0.2%
same,inhibition,[44],-0.43%
same,inhibition,[45],-2.38%
same,inhibition,[46],0.77%
same,inhibition,[47],1.89%
same,inhibition,[48],4.38%
same,inhibition,[49],0.33%
same,inhibition,[50],1.86%
same,inhibition,[51],-0.43%
same,inhibition,[52],6.77%
same,inhibition,[53],-0.07%
same,inhibition,[54],0.76%
same,inhibition,[55],2.64%
same,inhibition,[56],2.73%
